7 molecules from PubChem BioAssay (NCI) can be followed below.

Some test systems named below: SR leukemia; RPMI-8226 leukemia; OVCAR-8 ovarian; OVCAR-5 ovarian; OVCAR-4 ovarian; SK-OV-3 ovarian; IGROV1 ovarian; OVCAR-3 ovarian; HS 578T breast; NCI/ADR-RES ovarian; T-47D breast; BT-549 breast; MDA-MB-435 melanoma; SW-620 colon; MCF7 breast; HCT-116 colon; HCC-2998 colon; KM12 colon.
Test in all cases: NCI-60 one-dose screen, 48 h (100 = growth as untreated, 0 = no growth, -100 = all killed)
Common to all, as to details: 10 µM unless noted

The panel holds about 83,000 compounds, 20% with a hit somewhere; the sample as a whole holds those more often.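 Negative percent growth values reflect cell death: -40 means 40% of the cells present at the start died, and -100 means all died.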 A number with no mark means an inactive call. Activity calls are given as the source filed them. Rule for the calls: active = growth percent below 10; inactive = the rest.

With `O=C(O)c1ccc(-n2cc(CNc3ccc(Cl)cc3)c(-c3ccc(F)cc3)n2)cc1`, the growth with SR leukemia is 121%; in the test on RPMI-8226 leukemia, 80.2%; in the test on OVCAR-8 ovarian it was 92.4%; in the test with OVCAR-5 ovarian, 106%; in the test on OVCAR-4 ovarian, 101%; in the test with SK-OV-3 ovarian it was 110%. The growth in the test on IGROV1 ovarian was 102%; in the test with OVCAR-3 ovarian, 105%; in the test with HS 578T breast, 100%; in the test on NCI/ADR-RES ovarian, 102%; with T-47D breast, 91.4%; in the test on BT-549 breast it was 101%. In addition, the growth in the test on MDA-MB-435 melanoma was 98.1%; in the test on SW-620 colon it was 106%; with MCF7 breast it was 80.1%; with HCT-116 colon it was 82.7%; in the test on HCC-2998 colon it was 112%; in the test with KM12 colon, 104%.

With `Oc1ccc(CSc2nnc(-c3ccc(Cl)cc3)o2)c2cccnc12`, the growth in the test with SR leukemia is 34.3%; in the test on RPMI-8226 leukemia, 18.6%; in the test on OVCAR-8 ovarian, 18.9%; in the test with OVCAR-5 ovarian, 73.1%; in the test on OVCAR-4 ovarian, 19.8%; in the test with SK-OV-3 ovarian it was 20.3%. Moreover, the growth with IGROV1 ovarian was 16.4%; in the test with OVCAR-3 ovarian, 30.8%; in the test with HS 578T breast, 1.27% (active); with NCI/ADR-RES ovarian it was 9.8% (active); in the test with T-47D breast, 18.5%; in the test on BT-549 breast it was 27.9%. Moreover, the growth was 22.3% in the test with MDA-MB-435 melanoma; 17.3% in the test on SW-620 colon; 12.4% with MCF7 breast; 20.8% in the test on HCT-116 colon; 29.1% in the test on HCC-2998 colon; 18.4% in the test with KM12 colon.

`COc1cc(/C=N/n2cnc3oc(-c4ccccc4)cc3c2=N)cc(CN2CCCC2)c1O`: the growth was 27.4% with SR leukemia; -42.2% (active) in the test with RPMI-8226 leukemia; -22.2% (active) with OVCAR-8 ovarian; 99% with OVCAR-5 ovarian; -49.7% (active) with OVCAR-4 ovarian; 93.9% in the test with SK-OV-3 ovarian. Also, the growth in the test on IGROV1 ovarian is -62.8% (active); in the test with OVCAR-3 ovarian, 104%; in the test with HS 578T breast it was 63.6%; in the test on NCI/ADR-RES ovarian, 16.6%; in the test with T-47D breast it was 93.3%; with BT-549 breast, 129%. Also, the growth is 96.6% with MDA-MB-435 melanoma; -59.4% (active) with SW-620 colon; -79.3% (active) with MCF7 breast; -77.8% (active) in the test with HCT-116 colon; 98.5% in the test with HCC-2998 colon; 11.2% in the test with KM12 colon.

On to `COc1cc2cc(Oc3ccc(NC(=O)Nc4cccc(C(F)(F)F)c4)cc3)c(C)nc2cc1OCCN(C)C`, for which the growth with SR leukemia is 26.1%; in the test on RPMI-8226 leukemia, 92.3%; in the test on OVCAR-8 ovarian it was 97.9%; in the test with OVCAR-5 ovarian, 108%; in the test on OVCAR-4 ovarian, 92.9%; in the test on SK-OV-3 ovarian, 107%. The growth with IGROV1 ovarian was 102%; with OVCAR-3 ovarian it was 122%; in the test on HS 578T breast it was 112%; in the test with NCI/ADR-RES ovarian, 93.9%; with T-47D breast, 91.8%; in the test on BT-549 breast, 119%. Further, the growth in the test on MDA-MB-435 melanoma is 96.6%; in the test on SW-620 colon, 111%; with MCF7 breast it was 69.2%; with HCT-116 colon it was 82.8%; with HCC-2998 colon it was 105%; in the test on KM12 colon, 98.2%.

Turning to `CC(c1ccccc1)N1C(=O)/C(=C/c2csc(C#N)n2)SC1=S` (stereo unspecified), the growth was 48.9% in the test with SR leukemia; 41.8% with RPMI-8226 leukemia; 93.4% in the test on OVCAR-8 ovarian; 107% in the test on OVCAR-5 ovarian; 98.1% in the test with OVCAR-4 ovarian; 108% in the test on SK-OV-3 ovarian. Besides, the growth is 90.9% in the test with IGROV1 ovarian; 55.5% with OVCAR-3 ovarian; 103% with HS 578T breast; 97.5% in the test on NCI/ADR-RES ovarian; 69.2% in the test on T-47D breast; 90.5% in the test on BT-549 breast. For the same molecule, the growth is 94.4% with MDA-MB-435 melanoma; 74.1% in the test on SW-620 colon; 36.6% in the test with MCF7 breast; 67.6% in the test on HCT-116 colon; 107% in the test with HCC-2998 colon; 103% in the test on KM12 colon.

With `CCCCCCCCNC(=O)c1ccc(Cn2c(CCCC)nc3c(N)nc4ccccc4c32)cc1`, the growth with SR leukemia was 8.69% (active); with RPMI-8226 leukemia it was -38% (active); in the test on OVCAR-8 ovarian it was -10.9% (active); with OVCAR-5 ovarian it was 75.5%; in the test on OVCAR-4 ovarian, -54.3% (active); in the test on SK-OV-3 ovarian it was 76.1%. The growth with IGROV1 ovarian is -37.8% (active); in the test on OVCAR-3 ovarian it was 69.5%; in the test on HS 578T breast, 87.4%; in the test on NCI/ADR-RES ovarian it was -62.2% (active); in the test on T-47D breast, -38.2% (active); in the test with BT-549 breast, 92.7%. Moreover, the growth with MDA-MB-435 melanoma is -83.1% (active); with SW-620 colon it was -39.6% (active); in the test with MCF7 breast it was -78% (active); with HCT-116 colon, -84.2% (active); with HCC-2998 colon, 15.5%; with KM12 colon, 42.1%.

Take `CCCCCCNC(=O)Oc1ccc(/C(=C(\C)c2ccc(OC)cc2)c2ccc(OCCN(C)C)cc2)cc1`: the growth in the test with SR leukemia was 13.1%; with RPMI-8226 leukemia, 19.4%; with OVCAR-8 ovarian, 86.4%; with OVCAR-5 ovarian, 86.8%; in the test with OVCAR-4 ovarian, 90.9%; in the test with SK-OV-3 ovarian, 103%. Besides, the growth was 68.4% in the test with IGROV1 ovarian; 91.3% in the test with OVCAR-3 ovarian; 83.2% in the test on HS 578T breast; 74.8% in the test with NCI/ADR-RES ovarian; 68.1% in the test on T-47D breast; 85.1% in the test with BT-549 breast. The growth was 87.7% in the test on MDA-MB-435 melanoma; 83.6% with SW-620 colon; 23.6% with MCF7 breast; 37.2% in the test with HCT-116 colon; 88.3% with HCC-2998 colon; 99.2% in the test with KM12 colon.
